# Test results taken from PMC7862700, “An all-to-all approach to the identification of sequence-specific readers for epigenetic DNA modifications on cytosine”.
# Columns and labels:
# Test in all cases: DAPPL (digital affinity profiling via proximity ligation, sequencing); 10 mM Tris-HCl pH 7.5, 50 mM NaCl, 1 mM DTT, 4% glycerol, room temperature, 30 min; GST-TFs on glutathione beads, 16-mer random dsDNA library, 0.1% formaldehyde crosslink after washing; high values mean tight binding
# FEV = target: T1, FEV (Homo sapiens, UniProt Q99581 1-238); conditions: protein: recombinant; tags: N-terminal GST; dsDNA, one strand shown
# T1 sequence: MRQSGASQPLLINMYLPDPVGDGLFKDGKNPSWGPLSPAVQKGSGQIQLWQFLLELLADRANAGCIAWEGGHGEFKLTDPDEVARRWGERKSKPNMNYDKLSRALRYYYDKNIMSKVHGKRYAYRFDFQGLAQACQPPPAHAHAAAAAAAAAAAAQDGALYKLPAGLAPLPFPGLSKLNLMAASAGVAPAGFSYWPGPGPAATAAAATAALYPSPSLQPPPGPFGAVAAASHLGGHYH
# In short: (§1)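 Sequencing on an Illumina NextSeq500 followed washing, crosslinking with 0.1% formaldehyde, proximity ligation (BsaI/T4 ligase, 1 h, 37 °C) and PCR amplification of pools that had been incubated for 30 min at room temperature with 200 nmole of a random double-stranded 16-mer DNA library in Tris/NaCl/DTT/glycerol buffer. Each pool held DNA-barcoded human transcription factors, expressed in yeast as GST fusions and captured on glutathione beads, plus a tag-only sample. Binding signal is a hexamer's read frequency for a factor divided by its frequency in the tag-only sample.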
# ETV5 = ETV5 (Homo sapiens, UniProt P41161 1-510); conditions: protein: recombinant; tags: N-terminal GST; dsDNA, one strand shown
# Chain of ETV5 (P41161 whole entry): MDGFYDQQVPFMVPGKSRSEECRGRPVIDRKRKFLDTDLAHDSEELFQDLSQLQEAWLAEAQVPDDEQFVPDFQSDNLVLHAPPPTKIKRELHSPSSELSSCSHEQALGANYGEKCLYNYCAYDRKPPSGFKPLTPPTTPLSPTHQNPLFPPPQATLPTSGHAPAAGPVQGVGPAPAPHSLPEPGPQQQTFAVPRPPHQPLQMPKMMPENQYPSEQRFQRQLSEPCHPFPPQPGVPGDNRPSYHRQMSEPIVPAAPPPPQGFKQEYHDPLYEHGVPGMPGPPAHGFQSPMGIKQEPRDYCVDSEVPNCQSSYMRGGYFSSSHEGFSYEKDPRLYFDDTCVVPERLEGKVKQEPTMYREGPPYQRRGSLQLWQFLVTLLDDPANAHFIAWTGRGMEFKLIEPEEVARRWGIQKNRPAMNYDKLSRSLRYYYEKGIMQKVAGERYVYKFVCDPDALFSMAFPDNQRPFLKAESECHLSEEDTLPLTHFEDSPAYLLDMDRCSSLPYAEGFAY
# In short: as §1
# HSF1 = HSF1 (Homo sapiens, UniProt Q00613 1-529); conditions: protein: recombinant; tags: N-terminal GST; chain copies: 3; dsDNA, one strand shown
# Chain of HSF1 (Q00613 whole entry): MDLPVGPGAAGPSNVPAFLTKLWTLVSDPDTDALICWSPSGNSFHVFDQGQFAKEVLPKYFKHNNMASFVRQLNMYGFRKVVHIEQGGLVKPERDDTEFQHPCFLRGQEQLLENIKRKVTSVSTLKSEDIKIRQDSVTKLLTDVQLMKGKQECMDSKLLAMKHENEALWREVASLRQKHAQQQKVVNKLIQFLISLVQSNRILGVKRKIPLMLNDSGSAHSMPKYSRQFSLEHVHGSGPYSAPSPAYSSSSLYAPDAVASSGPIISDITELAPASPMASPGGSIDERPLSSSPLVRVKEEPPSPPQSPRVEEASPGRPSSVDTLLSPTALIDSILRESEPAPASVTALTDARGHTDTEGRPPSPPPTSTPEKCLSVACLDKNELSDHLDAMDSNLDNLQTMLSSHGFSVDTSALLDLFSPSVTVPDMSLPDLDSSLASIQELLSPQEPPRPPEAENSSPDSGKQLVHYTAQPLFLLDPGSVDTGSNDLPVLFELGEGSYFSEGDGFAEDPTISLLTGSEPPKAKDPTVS
# In short: as §1
# SPIC = target: T2, SPIC (Homo sapiens, UniProt Q8N5J4 1-248); conditions: protein: recombinant; tags: N-terminal GST; dsDNA, one strand shown
# T2 sequence: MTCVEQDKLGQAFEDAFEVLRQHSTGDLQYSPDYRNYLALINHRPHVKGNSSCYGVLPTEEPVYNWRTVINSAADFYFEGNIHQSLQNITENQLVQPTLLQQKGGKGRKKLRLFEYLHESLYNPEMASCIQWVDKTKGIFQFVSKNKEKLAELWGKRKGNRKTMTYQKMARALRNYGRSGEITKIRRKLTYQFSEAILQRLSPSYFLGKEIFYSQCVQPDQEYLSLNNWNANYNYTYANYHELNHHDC
# In short: as §1
# ELF4 = ELF4 (Homo sapiens, UniProt Q99607 1-663); conditions: protein: recombinant; tags: N-terminal GST; dsDNA, one strand shown
# Chain of ELF4 (Q99607 whole entry): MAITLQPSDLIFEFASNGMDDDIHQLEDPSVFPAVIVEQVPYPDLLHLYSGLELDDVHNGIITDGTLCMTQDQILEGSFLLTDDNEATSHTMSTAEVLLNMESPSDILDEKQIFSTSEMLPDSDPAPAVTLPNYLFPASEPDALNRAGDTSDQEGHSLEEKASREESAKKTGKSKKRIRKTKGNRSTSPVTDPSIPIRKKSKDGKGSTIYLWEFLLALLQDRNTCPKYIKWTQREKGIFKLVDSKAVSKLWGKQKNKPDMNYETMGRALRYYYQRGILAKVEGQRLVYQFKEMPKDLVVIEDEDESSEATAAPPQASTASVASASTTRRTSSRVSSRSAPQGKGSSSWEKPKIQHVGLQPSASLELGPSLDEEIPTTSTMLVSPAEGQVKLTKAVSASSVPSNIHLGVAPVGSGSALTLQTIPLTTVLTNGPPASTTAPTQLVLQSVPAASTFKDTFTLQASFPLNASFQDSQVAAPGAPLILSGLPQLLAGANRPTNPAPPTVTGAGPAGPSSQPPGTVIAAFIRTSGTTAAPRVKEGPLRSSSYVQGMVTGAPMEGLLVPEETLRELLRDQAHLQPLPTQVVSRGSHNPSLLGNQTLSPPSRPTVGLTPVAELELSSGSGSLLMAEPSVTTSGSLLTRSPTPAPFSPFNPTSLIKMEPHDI
# In short: as §1
# ELK4 = target: T3, ELK4 (Homo sapiens, UniProt P28324-2 1-405); conditions: protein: recombinant; tags: N-terminal GST; dsDNA, one strand shown
# T3 sequence: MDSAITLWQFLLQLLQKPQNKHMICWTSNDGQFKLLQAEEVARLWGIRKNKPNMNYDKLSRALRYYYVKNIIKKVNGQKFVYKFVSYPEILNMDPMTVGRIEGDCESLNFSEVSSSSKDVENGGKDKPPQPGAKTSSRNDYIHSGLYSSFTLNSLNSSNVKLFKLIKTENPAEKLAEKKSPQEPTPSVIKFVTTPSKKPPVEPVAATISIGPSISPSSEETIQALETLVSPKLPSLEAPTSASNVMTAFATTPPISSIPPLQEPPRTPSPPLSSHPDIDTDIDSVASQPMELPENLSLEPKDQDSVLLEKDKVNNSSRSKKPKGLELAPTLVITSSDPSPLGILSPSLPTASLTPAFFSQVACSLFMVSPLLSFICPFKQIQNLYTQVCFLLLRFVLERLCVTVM
# In short: as §1
# ETV2 = target: T4, ETV2 (Homo sapiens, UniProt O00321 1-342); conditions: protein: recombinant; tags: N-terminal GST; dsDNA, one strand shown
# T4 sequence: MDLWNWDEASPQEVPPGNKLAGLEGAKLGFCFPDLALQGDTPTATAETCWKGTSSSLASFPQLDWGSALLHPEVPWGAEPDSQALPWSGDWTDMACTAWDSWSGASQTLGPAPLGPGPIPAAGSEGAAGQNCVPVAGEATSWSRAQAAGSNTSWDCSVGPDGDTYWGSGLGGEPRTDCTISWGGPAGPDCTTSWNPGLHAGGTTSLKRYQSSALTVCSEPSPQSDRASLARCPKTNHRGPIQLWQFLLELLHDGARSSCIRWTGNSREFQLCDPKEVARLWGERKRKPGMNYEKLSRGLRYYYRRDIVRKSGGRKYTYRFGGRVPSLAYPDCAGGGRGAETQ
# In short: as §1
# ELF3 = target: T5, ELF3 (Homo sapiens, UniProt P78545 1-371); conditions: protein: recombinant; tags: N-terminal GST; dsDNA, one strand shown
# T5 sequence: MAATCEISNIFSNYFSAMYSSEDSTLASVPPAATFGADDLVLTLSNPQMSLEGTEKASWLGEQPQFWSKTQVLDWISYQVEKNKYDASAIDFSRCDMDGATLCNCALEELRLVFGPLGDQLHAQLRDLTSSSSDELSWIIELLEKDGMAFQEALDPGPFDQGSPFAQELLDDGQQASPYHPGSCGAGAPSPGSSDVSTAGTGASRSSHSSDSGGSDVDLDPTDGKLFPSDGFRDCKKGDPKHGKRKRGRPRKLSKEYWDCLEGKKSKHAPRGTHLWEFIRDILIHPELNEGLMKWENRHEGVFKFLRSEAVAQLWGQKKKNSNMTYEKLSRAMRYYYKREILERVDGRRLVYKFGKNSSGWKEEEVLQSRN
# In short: as §1
# CRX = CRX (Homo sapiens, UniProt O43186 1-299); conditions: protein: recombinant; tags: N-terminal GST; dsDNA, one strand shown
# Chain of CRX (O43186 whole entry): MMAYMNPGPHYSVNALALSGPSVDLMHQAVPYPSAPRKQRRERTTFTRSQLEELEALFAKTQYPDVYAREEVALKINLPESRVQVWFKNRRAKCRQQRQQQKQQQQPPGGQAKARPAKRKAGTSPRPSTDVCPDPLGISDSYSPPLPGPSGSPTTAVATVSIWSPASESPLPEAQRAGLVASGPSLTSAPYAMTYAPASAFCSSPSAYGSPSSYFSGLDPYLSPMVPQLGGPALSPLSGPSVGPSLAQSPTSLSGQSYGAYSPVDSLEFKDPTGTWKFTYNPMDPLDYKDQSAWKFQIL
# In short: as §1
# ETV1 = ETV1 (Homo sapiens, UniProt P50549 1-477); conditions: protein: recombinant; tags: N-terminal GST; dsDNA, one strand shown
# Chain of ETV1 (P50549 whole entry): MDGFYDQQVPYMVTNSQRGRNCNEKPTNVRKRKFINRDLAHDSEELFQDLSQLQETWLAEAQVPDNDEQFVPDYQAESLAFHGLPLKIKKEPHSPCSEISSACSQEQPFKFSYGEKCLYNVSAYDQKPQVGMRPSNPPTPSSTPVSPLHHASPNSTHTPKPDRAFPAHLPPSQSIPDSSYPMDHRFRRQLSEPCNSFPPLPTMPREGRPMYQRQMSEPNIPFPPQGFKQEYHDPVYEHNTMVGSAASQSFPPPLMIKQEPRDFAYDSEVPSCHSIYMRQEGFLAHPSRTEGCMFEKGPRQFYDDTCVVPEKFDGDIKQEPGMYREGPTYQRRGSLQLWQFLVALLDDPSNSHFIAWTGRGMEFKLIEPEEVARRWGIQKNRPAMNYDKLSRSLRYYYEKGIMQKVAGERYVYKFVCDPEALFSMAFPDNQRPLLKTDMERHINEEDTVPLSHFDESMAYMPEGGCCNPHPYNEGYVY
# In short: as §1
# ERF = target: T6, ERF (Homo sapiens, UniProt P50548 1-548); conditions: protein: recombinant; tags: N-terminal GST; dsDNA, one strand shown
# T6 sequence: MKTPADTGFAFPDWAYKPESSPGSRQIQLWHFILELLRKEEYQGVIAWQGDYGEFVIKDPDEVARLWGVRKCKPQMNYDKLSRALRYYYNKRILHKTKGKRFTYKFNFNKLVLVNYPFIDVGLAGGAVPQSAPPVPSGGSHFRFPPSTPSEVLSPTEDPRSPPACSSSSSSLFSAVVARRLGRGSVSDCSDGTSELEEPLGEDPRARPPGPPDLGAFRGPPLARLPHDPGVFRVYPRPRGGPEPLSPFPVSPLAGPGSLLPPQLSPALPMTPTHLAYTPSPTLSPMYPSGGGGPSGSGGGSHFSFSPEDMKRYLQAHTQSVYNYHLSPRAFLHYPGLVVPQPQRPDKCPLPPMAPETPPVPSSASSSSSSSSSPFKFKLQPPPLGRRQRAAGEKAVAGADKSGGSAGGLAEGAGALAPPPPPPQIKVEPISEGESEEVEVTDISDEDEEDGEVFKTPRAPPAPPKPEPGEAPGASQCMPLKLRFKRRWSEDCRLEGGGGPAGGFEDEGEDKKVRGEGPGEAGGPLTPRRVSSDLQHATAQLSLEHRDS
# In short: as §1
# ETV3L = target: T7, ETV3L (Homo sapiens, UniProt Q6ZN32 1-361); conditions: protein: recombinant; tags: N-terminal GST; dsDNA, one strand shown
# T7 sequence: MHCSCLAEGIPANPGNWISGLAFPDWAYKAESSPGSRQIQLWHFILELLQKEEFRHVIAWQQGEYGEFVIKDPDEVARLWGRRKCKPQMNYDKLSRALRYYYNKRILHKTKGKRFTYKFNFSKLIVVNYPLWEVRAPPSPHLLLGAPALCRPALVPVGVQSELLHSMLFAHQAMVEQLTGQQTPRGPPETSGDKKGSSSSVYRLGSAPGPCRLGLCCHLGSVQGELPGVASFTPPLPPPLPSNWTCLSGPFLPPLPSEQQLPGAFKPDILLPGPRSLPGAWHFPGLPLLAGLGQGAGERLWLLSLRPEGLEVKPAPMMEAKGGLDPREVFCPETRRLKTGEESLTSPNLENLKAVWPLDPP
# In short: as §1
# ETS2 = target: T8, ETS2 (Homo sapiens, UniProt P15036 1-469); conditions: protein: recombinant; tags: N-terminal GST; dsDNA, one strand shown
# T8 sequence: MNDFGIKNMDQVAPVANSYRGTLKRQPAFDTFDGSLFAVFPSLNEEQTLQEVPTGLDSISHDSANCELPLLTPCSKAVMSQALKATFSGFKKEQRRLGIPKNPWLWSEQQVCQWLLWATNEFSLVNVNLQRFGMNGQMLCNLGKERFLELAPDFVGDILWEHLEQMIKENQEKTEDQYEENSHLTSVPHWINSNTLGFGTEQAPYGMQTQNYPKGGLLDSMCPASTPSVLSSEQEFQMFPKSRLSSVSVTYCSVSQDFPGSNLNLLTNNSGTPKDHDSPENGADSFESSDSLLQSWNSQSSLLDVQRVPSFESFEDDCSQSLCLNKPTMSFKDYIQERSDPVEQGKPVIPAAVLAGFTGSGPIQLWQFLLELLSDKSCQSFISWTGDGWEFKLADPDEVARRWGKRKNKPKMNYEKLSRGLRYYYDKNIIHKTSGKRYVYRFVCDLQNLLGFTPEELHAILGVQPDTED
# In short: as §1
# SPDEF = target: T9, SPDEF (Homo sapiens, UniProt O95238 1-335); conditions: protein: recombinant; tags: N-terminal GST; dsDNA, one strand shown
# T9 sequence: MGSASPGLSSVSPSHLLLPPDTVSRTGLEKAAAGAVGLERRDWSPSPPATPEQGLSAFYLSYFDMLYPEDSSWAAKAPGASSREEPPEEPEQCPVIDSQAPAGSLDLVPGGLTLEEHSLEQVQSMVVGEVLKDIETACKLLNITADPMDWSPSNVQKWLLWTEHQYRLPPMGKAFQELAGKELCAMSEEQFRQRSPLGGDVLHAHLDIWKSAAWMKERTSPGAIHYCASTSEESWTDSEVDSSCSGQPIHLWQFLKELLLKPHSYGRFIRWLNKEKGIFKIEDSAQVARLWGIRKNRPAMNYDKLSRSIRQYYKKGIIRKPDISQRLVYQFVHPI
# In short: as §1
# ETV7 = target: T10, ETV7 (Homo sapiens, UniProt Q9Y603 1-341); conditions: protein: recombinant; tags: N-terminal GST; dsDNA, one strand shown
# T10 sequence: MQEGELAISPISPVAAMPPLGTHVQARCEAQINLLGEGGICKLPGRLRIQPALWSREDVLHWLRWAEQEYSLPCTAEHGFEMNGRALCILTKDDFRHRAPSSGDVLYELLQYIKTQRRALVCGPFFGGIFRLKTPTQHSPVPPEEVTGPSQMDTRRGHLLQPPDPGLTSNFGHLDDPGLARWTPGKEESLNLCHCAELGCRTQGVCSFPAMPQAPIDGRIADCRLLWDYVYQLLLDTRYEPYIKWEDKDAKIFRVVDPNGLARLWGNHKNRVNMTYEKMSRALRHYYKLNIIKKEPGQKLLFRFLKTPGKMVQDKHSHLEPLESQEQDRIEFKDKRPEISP
# In short: as §1
# ELF5 = target: T11, ELF5 (Homo sapiens, UniProt Q9UKW6-2 1-255); conditions: protein: recombinant; tags: N-terminal GST; dsDNA, one strand shown
# T11 sequence: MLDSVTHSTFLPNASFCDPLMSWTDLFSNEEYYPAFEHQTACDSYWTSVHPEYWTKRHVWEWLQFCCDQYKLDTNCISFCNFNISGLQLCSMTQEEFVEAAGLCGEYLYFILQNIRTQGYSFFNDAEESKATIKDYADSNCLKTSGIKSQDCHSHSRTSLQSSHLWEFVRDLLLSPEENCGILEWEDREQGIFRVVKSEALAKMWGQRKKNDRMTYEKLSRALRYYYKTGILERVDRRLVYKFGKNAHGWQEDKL
# In short: as §1
# ETV3 = target: T12, ETV3 (Homo sapiens, UniProt P41162-2 1-143); conditions: protein: recombinant; tags: N-terminal GST; dsDNA, one strand shown
# T12 sequence: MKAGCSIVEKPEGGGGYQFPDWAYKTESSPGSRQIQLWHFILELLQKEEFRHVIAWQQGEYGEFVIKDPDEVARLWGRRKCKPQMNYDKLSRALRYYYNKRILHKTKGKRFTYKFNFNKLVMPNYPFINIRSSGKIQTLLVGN
# In short: as §1
# ETV6 = ETV6 (Homo sapiens, UniProt P41212 1-452); conditions: protein: recombinant; tags: N-terminal GST; dsDNA, one strand shown
# Chain of ETV6 (P41212 whole entry): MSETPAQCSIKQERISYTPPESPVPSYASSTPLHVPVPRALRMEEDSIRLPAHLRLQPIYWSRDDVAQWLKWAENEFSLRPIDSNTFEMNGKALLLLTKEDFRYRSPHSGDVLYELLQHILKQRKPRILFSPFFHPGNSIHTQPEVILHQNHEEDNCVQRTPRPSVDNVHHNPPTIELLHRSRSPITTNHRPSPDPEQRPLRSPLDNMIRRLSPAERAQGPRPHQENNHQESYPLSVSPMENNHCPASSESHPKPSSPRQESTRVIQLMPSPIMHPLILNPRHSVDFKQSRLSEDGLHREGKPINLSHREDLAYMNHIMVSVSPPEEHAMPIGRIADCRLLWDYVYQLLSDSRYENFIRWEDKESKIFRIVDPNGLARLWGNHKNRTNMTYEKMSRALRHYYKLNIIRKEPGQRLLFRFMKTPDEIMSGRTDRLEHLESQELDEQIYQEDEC
# In short: as §1
sequence,measurement,setting,value
TCCTCA,binding signal,FEV,"1.52 fold enrichment (6-mer frequency, TF over GST control)"
same,binding signal,ETV5,"1.52 fold enrichment (6-mer frequency, TF over GST control)"
same,binding signal,HSF1,"1.2 fold enrichment (6-mer frequency, TF over GST control)"
same,binding signal,SPIC,"1.63 fold enrichment (6-mer frequency, TF over GST control)"
same,binding signal,ELF4,"1.57 fold enrichment (6-mer frequency, TF over GST control)"
same,binding signal,ELK4,"1.67 fold enrichment (6-mer frequency, TF over GST control)"
same,binding signal,ETV2,"1.66 fold enrichment (6-mer frequency, TF over GST control)"
same,binding signal,ELF3,"1.44 fold enrichment (6-mer frequency, TF over GST control)"
same,binding signal,CRX,"1.4 fold enrichment (6-mer frequency, TF over GST control)"
same,binding signal,ETV1,"1.48 fold enrichment (6-mer frequency, TF over GST control)"
same,binding signal,ERF,"1.32 fold enrichment (6-mer frequency, TF over GST control)"
same,binding signal,ETV3L,"1.62 fold enrichment (6-mer frequency, TF over GST control)"
same,binding signal,ETS2,"1.56 fold enrichment (6-mer frequency, TF over GST control)"
same,binding signal,SPDEF,"1.59 fold enrichment (6-mer frequency, TF over GST control)"
same,binding signal,ETV7,"1.38 fold enrichment (6-mer frequency, TF over GST control)"
same,binding signal,ELF5,"2.13 fold enrichment (6-mer frequency, TF over GST control)"
same,binding signal,ETV3,"1.61 fold enrichment (6-mer frequency, TF over GST control)"
same,binding signal,ETV6,"1.54 fold enrichment (6-mer frequency, TF over GST control)"
